From PubChem BioAssay (NCATS) come the findings set out here.

Results filed as inconclusive are left out. Unmarked numbers belong to inactive results. Activity calls are given as the source filed them. Calls follow the shape of the dose curve; as a rule, active = well fitted inhibition curve with a large enough effect; inconclusive = small, poorly fitted or top-dose-only effect; inactive = flat fitted curve, though single readings scatter. *1 amine or outer side, *2 acyl side, *3 side chain or, on linkers, in order; H or OH if unused. Where a SMILES comes first, the peptide text is derived from it. Bridges are numbered along the chain shown (N, C = ends). [ ]: non-standard residue; d: D form. The star is where a group is joined. ξ: configuration not given here. ξhTyr(3S-OH,4S-OH,3'-OSO3H) = NC(C(=O)O)[C@H](O)[C@@H](O)c1ccc(O)c(OS(=O)(=O)O)c1; Orn(4R-OH,5R-OH) = O=C([C@H](C[C@@H](O)[C@@H](O)N[*:3])N[*:1])[*:2]; X2 = CCCCCOc1ccc(-c2cc(-c3ccc(C(=O)*)cc3)no2)cc1; X3 = C[C@H]1CN([*:1])C(C(=O)[*:2])[C@H]1O; ξGln(3R-OH) = NC(=O)C[C@@H](O)C(N)C(=O)O; ξPro(4R-OH) = O=C(O)C1C[C@@H](O)CN1; ξThr(3R) = C[C@@H](O)C(N)C(=O)O

Assay [1] concerns CRL-7250. The assay is described as follows: Cytotoxic Profiling of Annotated Libraries Using Quantitative High-Throughput Screening (AID 1296008). Also: potency is read from the fitted curve at half-maximal effect. As to max response: % is scaled to controls: 0 for no effect and ±100 for the full control effect. As to conditions: Five cell lines viability, CellTiter-Glo ATP luminescence, 48-72 h; max response: hits give low values. Summed up: (§1)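 Compounds were pin-transferred onto cells and incubated 48 or 72 hr at 37 degree Celsius, 95% humidity. CellTiter-Glo was added, plates sat 10 min at room temperature, then ATP-coupled luminescence was imaged as the viability read-out.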
On the technique in general: ATP-based viability assays read luminescence as a measure of living cells.

For assay [2], the system named is HEK293. The description is as above. The following applies: Five cell lines viability, CellTiter-Glo ATP luminescence, 48-72 h; max response: hits give low values. Summed up:
as §1

Assay [3] relates to HaCat. The description is as above. As to conditions: Five cell lines viability, CellTiter-Glo ATP luminescence, 48-72 h; max response: hits give low values. In a few lines: as §1
Assay [4] deals with KB-3-1. Described as above. As to conditions: Five cell lines viability, CellTiter-Glo ATP luminescence, 48-72 h; max response: hits give low values. In a few lines: as §1
Assay [5] deals with NIH3T3. The assay is described as above. The following applies: Five cell lines viability, CellTiter-Glo ATP luminescence, 48-72 h; max response: hits give low values. In a few lines: as §1
Assay [6] has as its system HACAT. The assay is described as follows: qHTS assay to identify novel small-molecules to repurpose for Merkel cell carcinoma treatment (AID 1296009). As to conditions: MCC and control cell lines, CellTiter-Glo viability, 72 h; at 44.8 µM (top of the series) unless noted. Summed up: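 Luminescence from CellTiter-Glo, read 10 min after addition at room temperature, reported viability following a 72 hr, 37 degree celsius treatment with NPC or MIPE compounds in titration; values normalized to plate controls.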
Also: nearly all actives have a fitted effect of over 60% in size.

On to `C/C=C(\C)C(=O)OCC1OC(OC2OC(CO)C(O)C(O)C2O)C(O)C(O)C1O` (stereo not drawn), for which the compound was classed as inactive in assay [1], in assay [3] and in assay [4]. Also, the max response was -3.96% in assay [2] and -3.87% in assay [5]. The outcome in assay [6] is “inactive [at 17.4 µM]”.

`CC(=O)O[C@H]1C[C@@]2(C)[C@@H](CC[C@H]3[C@@]4(C)C=CC(=O)[C@@H](C)[C@@H]4[C@H](OC(C)=O)C(=O)[C@@]32C)/C1=C(\CCC=C(C)C)C(=O)O`: the max response in assay [1] was 4.49%; in assay [2] it was -0.998%; in assay [4], 5.79%; in assay [5] it was -2.17%. Also, in assay [3], the compound was classed as inactive. For the same compound, in assay [6], the outcome is “inactive [at 17.4 µM]”.

As to `CC1(C)CC[C@]2(C(=O)O[C@@H]3O[C@H](CO)[C@@H](O)[C@H](O)[C@H]3O)CC[C@]3(C)C(=CCC4[C@@]5(C)CC[C@H](O[C@@H]6O[C@H](C(=O)O)[C@@H](O[C@@H]7O[C@H](CO)[C@@H](O)[C@H](O)[C@H]7O)[C@H](O)[C@H]6O)C(C)(C)C5CC[C@]43C)C2C1` (stereo partly drawn), the values for the max response in assay [1], in assay [2] and in assay [5] were -9.08%, 3.3% and 3.38%, respectively. In addition, the outcome in assay [3] and in assay [4] was inactive. The outcome in assay [6] was “inactive [at 9.27 µM]”.

`CC1(C)OC(=O)C=C[C@@]2(C)C1CC(=O)[C@]1(C)C2CC[C@@]2(C)[C@H](c3ccoc3)OC(=O)[C@H]3O[C@]321` (stereo partly drawn): the max response in assay [1] is -0.596%; in assay [2], -1.27%; in assay [5] it was -2.44%. In addition, the compound was called inactive in assay [3] and in assay [4]. Moreover, in assay [6], the outcome is “inactive [at 17.4 µM]”.

As to `CS(=O)(=O)c1ccccc1N1CCN(c2nc3c(c(=O)[nH]2)CSCC3)CC1`, the max response in assay [1] was 0.787%; in assay [2], 1.58%; in assay [4], -11.7%; in assay [5] it was -5.12%. In addition, the call in assay [3] and in assay [6] was inactive.

For `CCCCCOc1ccc(-c2cc(-c3ccc(C(=O)N[C@H]4C[C@@H](O)[C@@H](O)NC(=O)C5[C@@H](O)[C@@H](C)CN5C(=O)C([C@H](O)CC(N)=O)NC(=O)C([C@H](O)[C@@H](O)c5ccc(O)c(OS(=O)(=O)O)c5)NC(=O)C5C[C@@H](O)CN5C(=O)C([C@@H](C)O)NC4=O)cc3)no2)cc1` (stereo partly drawn) (X2-[Orn(4R-OH,5R-OH)][ξThr(3R)][ξPro(4R-OH)][ξhTyr(3S-OH,4S-OH,3'-OSO3H)][ξGln(3R-OH)][X3]; lactam 1-C), the result in assay [1], in assay [3] and in assay [4] was inactive. For the same compound, the max response was -7.85% in assay [2] and 3.77% in assay [5]. In addition, the outcome in assay [6] was “inactive [at 17.4 µM]”.

With `O=C(OC[C@H]1O[C@H](O[C@]2(CO)O[C@H](CO)[C@@H](O)[C@@H]2O)[C@H](O)[C@@H](O)[C@@H]1O)c1ccc(O)cc1`, the max response in assay [1] is -3.61%; in assay [2] it was 1.1%; in assay [4] it was 0.316%; in assay [5] it was -10.5%. The compound was classed as inactive in assay [3]. Moreover, in assay [6], the outcome is “inactive [at 17.4 µM]”.

As to `CC(C)C[C@H](NC(=O)[C@@H]1O[C@H]1C(=O)O)C(=O)NCCCCN=C(N)N`, the max response in assay [1] is -9.88%; in assay [2], -19.1%; in assay [4], 2.43%; in assay [5] it was 0.0799%. In addition, the result in assay [3] and in assay [6] was inactive.

Consider `C=C(C)[C@H]1CC[C@]2(C(=O)O)CC[C@]3(C)C(CCC4[C@@]5(C)CCC(=O)C(C)(C)C5CC[C@]43C)C12` (stereo partly drawn), for which the figures for the max response in assay [1], in assay [4] and in assay [5] were -18.5%, -14.2% and -1.29%, respectively. Moreover, the Potency in assay [2] is 7.09 µM (active). The call in assay [3] was inactive. In addition, the outcome in assay [6] is “inactive [at 17.4 µM]”.

Take `N[C@@H](CC(=O)Nc1ccc(Oc2cc(F)c(F)cc2Br)cc1)C(=O)O`: the max response was -23% in assay [1], -28.9% in assay [2], -3.53% in assay [4] and 0.0129% in assay [5]. Moreover, the outcome in assay [3] and in assay [6] was inactive.

With `CC(C)CC(=O)O[C@@H]1O[C@H](CO)[C@@H](O[C@H]2O[C@H](C)[C@@H](N[C@H]3C=C(CO)[C@@H](O[C@H]4O[C@H](CO)[C@@H](O[C@H]5O[C@H](CO)[C@@H](O[C@H]6O[C@H](CO)[C@@H](O)[C@H](O)[C@H]6O)[C@H](O)[C@H]5O)[C@H](O)[C@H]4O)[C@H](O)[C@H]3O)[C@H](O)[C@H]2O)[C@H](O)[C@H]1O`, the max response in assay [1] was 1.09%; in assay [2] it was -7.41%; in assay [5], -2.08%. The call in assay [3] and in assay [4] was inactive. In assay [6], the outcome is “inactive [at 9.27 µM]”.

Consider `COc1ccc(/C=C/C(=O)O[C@@H]2[C@@H](O)[C@@H](O)[C@H](O[C@H]3[C@@H]4C=CO[C@@H](O[C@@H]5O[C@H](CO)[C@@H](O)[C@H](O)[C@H]5O)[C@@H]4[C@@]4(CO)O[C@@H]34)O[C@H]2C)cc1`, for which the max response in assay [1] is -8.85%; in assay [2] it was -4.15%; in assay [4], 1.26%; in assay [5] it was 0.471%. In addition, the compound was called inactive in assay [3]. Moreover, the outcome in assay [6] is “inactive [at 17.4 µM]”.

As to `N#Cc1cc(-c2n[nH]c(-c3ccncc3)n2)ccn1`, the max response is -0.428% in assay [1], -15.1% in assay [2], -1.34% in assay [4] and 0.552% in assay [5]. The call in assay [3] and in assay [6] was inactive.

Take `CC(=O)OC/C(=C/C(=O)O)CC[C@@H]1C(CO)=CC[C@@H]2C(C)(C)CCC[C@@]12C`: the max response in assay [1] is 1.35%; in assay [2], 1.68%; in assay [5], -1.93%. Also, the result in assay [3], in assay [4] and in assay [6] was inactive.

As for `Cc1cc(-c2nncc3c(C(C)(C)C)c(OCc4ncnn4C)nn23)no1`, the compound was called inactive in assay [1], in assay [3] and in assay [6]. Also, the results for the max response in assay [2], in assay [4] and in assay [5] were -4.36%, 6.49% and 1.34%, respectively.

For `CCOc1ccc(-c2nn3ncccc3c2-c2ccc(S(C)(=O)=O)cc2)cc1`, the max response in assay [1] is -7.67%; in assay [2], -11.9%; in assay [4] it was 2.36%; in assay [5], 3.39%. The call in assay [3] and in assay [6] was inactive.

With `CCCC(=O)Nc1cccc(NC(=O)c2ccccc2Br)c1`, the call in assay [1], in assay [3] and in assay [6] was inactive. For the same compound, the max response in assay [2] was -4.38%; in assay [4] it was 8.7%; in assay [5], 3.78%.

On to `O=C(OCC1OC(Oc2ccc(O)cc2COC(=O)C2(O)C(O)CCC(=O)C2OC(=O)C2C=CCC2)C(OC(=O)C2C=CCC2)C(O)C1O)C1C=CCC1` (stereo not drawn), for which the max response in assay [1] was -0.0328%; in assay [2] it was -10.5%; in assay [4] it was 6.15%; in assay [5], 3.99%. In addition, the compound was classed as inactive in assay [3]. Also, the outcome in assay [6] is “inactive [at 17.4 µM]”.
